Test results from PubChem BioAssay AID1053124 (Broad Institute, 2014).
Measured potencies and affinities stand elsewhere. Active and inactive are the calls of the source.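 How the source made its calls: active means cell killing whose fitted half-effect concentration is at most twice the top valid dose tested; inconclusive means flat curve with 30 to 70% killing, or a poor fit; inactive means effect in the rising direction, plus the rest.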

Assay: viability loss in A549 lung cells – cell-based, ATP luminescence, cherry-pick, set 2, cytotoxicity control, dose response (AID 1053124)
Details: ATP luminescence (CellTiter-Glo), 72 h; series mostly up to 26 µM

**Q.** Which outcome does the source give for `N#CC1=C(N)Oc2cc(O)ccc2C1c1ccc2c(c1)OCO2` (stereo not drawn) here?
**A.** The outcome was “inactive”.

**Q.** For `CC12CC(c3ccccc3O1)C(C(=O)OCc1ccccc1)C(=O)N2` (stereo not drawn), which outcome is on record?
**A.** Its outcome is “inactive”.

**Q.** Which outcome does the source give for `CC(C)OP(=O)(O)NC(=O)c1ccccc1` here?
**A.** Its outcome is “inactive”.
